Where “and” joins values, the source holds several entries; their conditions need not be identical. Equal entries are not always repeated. Hit rate of the full screen: of about 300,000 compounds, about 2,400 (0.8%) were called active.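 Rule for the calls: active = Every replicate reaches about 75%, or at least half do and their mean reaches it too (limit read from the data); inconclusive = At least half of replicates reach the limit but their mean does not; inactive = Under half of replicates reach the limit.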 For the sample, actives were picked, then their nearest neighbours and some compounds at random. More than one record can exist for a structure, and the calls need not agree.

The assay can be described thus: inhibitors of cytokine-induced beta cell apoptosis, primary screen, luminescence (AID 435005).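 Note: 0% = cytokine-treated negative control wells and 100% = positive control rescue; higher means more ATP so stronger rescue from cytokine killing.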 The settings on record: INS-1E cytokine-induced death, ATP luminescence, 48 h; stronger effect = higher value; percent of positive-control rescue, neutral wells zero; concentration not given here.
`Cc1ccc(S(=O)(=O)Nc2nc(C)cc(N/N=C/c3ccc(O)cc3)n2)cc1`: the protection from apoptosis was -0.0503% (inactive).
For `COc1ccc(NS(=O)(=O)c2cc(NC(=O)c3ccc(S(=O)(=O)N(C)C)cc3)ccc2N2CCOCC2)cc1`, the protection from apoptosis is 5.26% (inactive).
Take `COc1ccc(S(=O)(=O)Nc2cccc3c2O[C@H](CN(C)S(=O)(=O)c2ccc(OC)cc2)[C@@H](C)CN([C@H](C)CO)C3=O)cc1`: the protection from apoptosis is -7.76% (inactive).
The figure for `CC(=O)c1c(C)oc2ccc(NS(=O)(=O)c3ccccc3)cc12` is -0.111% (inactive).
The figure for `COc1cc(/C=N/NC(=O)c2ccoc2C)ccc1OCCN1CCCCC1` is -1.12% (inactive).
The figure for `Cn1nccc1C(=O)NC1CCCc2c1cnn2-c1ccccc1F` (stereo not drawn) is 111% (active); for `N#Cc1cccc(NC(=O)C2CCCN(C(=O)c3ccc(Cl)cc3)C2)c1` (stereo not drawn) it is 0.765% (inactive); for `COc1ccc(CCNC(=O)COC(=O)Cc2ccccc2F)cc1` it is -2.5% (inactive).
On to `Cc1cccc(NC(=O)Nc2cccc(Oc3c(F)c(F)c(F)c(F)c3F)c2)c1`, for which the protection from apoptosis was 99.2% (active).
On to `O=C(CSc1nc2ccccc2c(=O)n1Cc1ccc(F)cc1)NCC1CCCO1` (stereo not drawn), for which the protection from apoptosis is -5.32% (inactive).
The figure for `Cc1ccc(-c2nn(-c3ccccc3)cc2/C=N/NC(=O)c2ccc3c(c2)OCO3)cc1` is 110% (active); for `COc1ccc2nc3n(c(=O)c2c1)-c1cc(C)ccc1C(=O)NC3Cc1ccc(O)cc1` (stereo not drawn) it is 9.76% (inactive).
Regarding `CSc1nc(-c2ccccc2)nc(C(Cl)Cl)n1`, the protection from apoptosis is 105% (active).
The figure for `CN(CC(=O)Nc1ccc(Cl)cc1)CC(=O)Nc1cccc2ccccc12` is 0.976% (inactive).
As to `O=C(Nc1c2c(nc3ccccc13)CCCC2)c1ccccc1Br`, the protection from apoptosis was -2.43% (inactive).
The figure for `COc1cc(OC)c(N2CC(C(=O)Nc3cc(Cl)ccc3N3CCOCC3)CC2=O)cc1Cl` (stereo not drawn) is 26.3% (inactive); for `CN(CC(=O)Nc1ccc(C(N)=O)cc1)S(=O)(=O)c1ccc2c(c1)OCCO2` it is -4.98% (inactive).
In the case of `CCC(CO)Oc1cc(NC(=O)c2cccc3ccccc23)c2ncn(C(C)C)c2c1` (stereo not drawn), the protection from apoptosis was 4.17% (inactive).
With `Cc1ccc(C(=O)O)cc1NC(=O)c1ccc(Cn2nc(C)c(Cl)c2C)o1`, the protection from apoptosis was 1.11% (inactive).
The figure for `CCOC(=O)/C(=C\c1ccc([N+](=O)[O-])cc1)C(=O)c1cc(C(C)=O)c(Nc2ccccc2)s1` is 107% (active); for `CCCCCCn1c(CN2CCCCC2)nc2c1c(=O)n(C)c(=O)n2C` it is 2.42% (inactive).
The figure for `CCN(CC)CCCN=Cc1c(O)n(-c2ccc(C)cc2)c(=O)c2ccccc12` is -3.92% (inactive); for `CC(=O)c1ccc(NC(=O)CSc2nc3ccccc3c(=O)n2CCCN2CCOCC2)cc1` it is -12.1% (inactive); for `Cc1noc(C)c1S(=O)(=O)N(C)C[C@H]1Oc2ccc(NC(=O)C3CC3)cc2C(=O)N([C@H](C)CO)C[C@@H]1C` it is 4.52% (inactive).
The figure for `CCCCCCCCCCOC(=O)Cn1c(COc2ccc(C)cc2)[n+](C)c2ccccc21` is 112% (active).
`CCN(C[C@H]1N[C@@](CC)(C(=O)OC)[C@H]2C(=O)N(Cc3ccccc3)C(=O)[C@@H]12)S(=O)(=O)c1ccc(C(F)(F)F)cc1`: the protection from apoptosis was 13.9% (inactive).
`CC(C)CC1NC(=O)c2cc(Cl)ccc2-n2c1nc1ccccc1c2=O` (stereo not drawn): the protection from apoptosis was -3.6% (inactive).
The figure for `C#CCOCCOCCOCCNc1nc(N2CCN(C(=O)C([C@@H](C)O)n3cc([C@@H](N)CCCCN)nn3)CC2)nc(N2CCN(C(=O)[C@H](CCCCN)n3cc(CN)nn3)CC2)n1` (stereo partly drawn) is 0.272% (inactive); for `COc1ccc(-c2nn(-c3ccccc3)cc2/C=N/Nc2ccccn2)cc1OC` it is 59.9% (inactive); for `C=CCC[C@H](Cc1ccc(F)cc1)C(=O)OC[C@@H](Cc1c[nH]c2ccccc12)NC(=O)[C@H](CC=C)CC(=O)N[C@H](CO)Cc1ccccc1` it is -1.63% (inactive).
As to `CCC(CO)Oc1cc(NC(=O)c2ccc(Cl)cc2)c2ncn(C(C)C)c2c1` (stereo not drawn), the protection from apoptosis is 2.88% (inactive).
The figure for `Cc1cccc(C(=O)N[C@H](C(=O)NCc2cccs2)C(C)C)c1` is 3.35% (inactive).
On to `CC(C)(C)OC(=O)NNc1c2ccccc2nc2ccccc12`, for which the protection from apoptosis is 24.9% (inactive).
As for `Cn1c(=O)[nH]c(=O)c2c1nc(N1CCN(CCO)CC1)n2CCSc1nc2ccccc2s1`, the protection from apoptosis was 2.68% (inactive).
The figure for `CCOC(=O)c1ccc(-c2ccc(C(=O)Nc3cccnc3)o2)cc1` is 3.72% (inactive); for `COc1ccc2nc3n(c(=O)c2c1)-c1ccc(Cl)cc1C(=O)NC3Cc1ccccc1` (stereo not drawn) it is 5.15% (inactive).
Consider `Cc1cc(C(=O)N/N=C/c2ccccn2)c2ccccc2n1`, for which the protection from apoptosis is -6.79% (inactive).
The figure for `CCN(CC)C(=O)[C@H]1CC(CC(=O)NCc2ccco2)C(=O)N2CCc3c([nH]c4ccccc34)[C@]12C` (stereo partly drawn) is -1.53% (inactive); for `COc1ccccc1N(CC(=O)Nc1ccc(C)cc1Cl)S(=O)(=O)c1cccs1` it is -11% (inactive); for `Cc1ccc(C2CC(c3cccc(Br)c3)n3nc(N)nc3N2)cc1` (stereo not drawn) it is 91.3% (active).
Consider `CCC(CO)Oc1cc(NC(=O)c2cccc(F)c2)c2ncn(C(C)C)c2c1` (stereo not drawn), for which the protection from apoptosis is -0.224% (inactive).
The figure for `COc1ccccc1OCCNc1cc(N2CCOCC2)ccc1[N+](=O)[O-]` is -8.92% (inactive); for `Cc1cc(C)cc(OCC(=O)Nc2ccc(N3CCOCC3)cc2N2CCOCC2)c1` it is 1.95% (inactive).
As for `Oc1ccc(N=Nc2nccs2)c(O)c1`, the protection from apoptosis was 98.3% (active).
`O=C(Nc1cccc(S(=O)(=O)N2CCCC2)c1)c1cncc(Br)c1`: the protection from apoptosis was -6.13% (inactive).
The figure for `CC(CNC(=O)Cn1cnc2c(OCc3ccccc3)ncnc21)c1ccccc1` (stereo not drawn) is 0.936% (inactive); for `Cc1ccc(C2CC(c3cccc(C)c3)n3nc(N)nc3N2)cc1` (stereo not drawn) it is 101% (active); for `COc1cc2cc(C(=O)N/N=C/c3cccc(OC)c3OC)[nH]c2cc1OC` it is 0.139% (inactive).
Regarding `CCOC(=O)c1c(NC(=O)c2ccc(S(=O)(=O)N(C)CC3CCCO3)cc2)sc2c1CC(C)(C)NC2(C)C` (stereo not drawn), the protection from apoptosis is 25.6% (inactive).
With `COC(=O)C1=C(C)N(Cc2ccccc2)C(=NCCCOC(C)C)N[C@H]1c1ccccc1`, the protection from apoptosis was 11.4% (inactive).
Consider `O=C(CC(O)(C(F)(F)F)C(F)(F)F)Nc1ccc(Cl)c(Cl)c1`, for which the protection from apoptosis was 105% (active).
For the compound `Oc1ccc2ccccc2c1N=Nc1nccs1`, the protection from apoptosis is 83.9% (active).
The figure for `C#CCOCCOCCOCCNc1nc(N2CCN(C(=O)[C@H](CCCN=C(N)N)n3cc(C(N)[C@@H](C)CC)nn3)CC2)nc(N2CCN(C(=O)[C@H](CO)n3cc([C@@H](N)C(C)C)nn3)CC2)n1` (stereo partly drawn) is -10.4% (inactive).
On to `Cc1ccc(SCc2c(C(=O)N/N=C/c3cccnc3)nnn2-c2nonc2N)cc1`, for which the protection from apoptosis was -3.56% (inactive).
The figure for `COc1ccc(C)cc1NC(=O)c1cc(-c2ccccc2)nc2c1cnn2C(C)C` is 15.6% (inactive); for `CCCCCCCCn1c2c(c(=N)c3c1CCC3)CCCC2` it is 99.8% (active).
For `Cc1ccc(NC(=O)Cn2cnc3c(OCc4ccccc4)ncnc32)cc1C`, the protection from apoptosis was -4.68% (inactive).
As for `Cc1ccc(S(=O)(=O)N2CCN(C(=O)CN3C(=O)NC(C)(c4ccc(Cl)cc4)C3=O)CC2)c(C)c1` (stereo not drawn), the protection from apoptosis was 0.524% (inactive).
The figure for `Cc1ccc(-n2ncc3c2CCCC3NC(=O)c2cnccn2)cc1C` (stereo not drawn) is 2.44% (inactive).
The figure for `CSc1ncc(Sc2ccccc2)c(C(=O)O)n1` is -2.15% (inactive); for `O=C(N/N=C/c1ccccn1)c1cccnc1` it is -0.0642% (inactive); for `CC(C)CC(=O)N1CCN(Cc2cccc(Cl)c2)CC1` it is 3.65% (inactive).
The figure for `CCN(C[C@H]1N[C@@](Cc2ccccc2)(C(=O)OC)[C@H]2C(=O)N(Cc3ccccc3)C(=O)[C@@H]12)C(=O)c1ccc(C)cc1` is 13.6% (inactive); for `Cc1ccc(C(=O)C[n+]2cc(-c3ccccc3)n3c2CCCCC3)cc1` it is 80.4% (active) and 69.5% (inactive).
Consider `Cc1cc(=O)[nH]c(SCC(=O)N2c3ccccc3CC2C)n1` (stereo not drawn), for which the protection from apoptosis is -8.13% (inactive).
The figure for `O=C(NCc1ccc2c(c1)OCO2)c1cc([N+](=O)[O-])ccc1N1CCOCC1` is 12.9% (inactive); for `Cc1occc1C(=O)N/N=C/c1ccc(-c2cccc([N+](=O)[O-])c2)o1` it is 4.96% (inactive).
As to `CN(C)CCCN(C(=O)c1ccc(S(=O)(=O)N2CCCc3ccccc32)cc1)c1nc2ccc(F)cc2s1`, the protection from apoptosis is -11.6% (inactive).
As for `CC1O[C@@H](OC2C(O)C(C)O[C@H](OC(=O)[C@]34CCC(C)(C)C[C@H]3C3=CCC5[C@@]6(C)CC(O)C(O[C@@H]7OC(CO)C(O)[C@@H](O)[C@@H]7O)[C@@](C)(C(=O)O)C6CC[C@@]5(C)[C@]3(CO)CC4)C2O[C@H]2OC(C)[C@@H](O[C@@H]3OCC(O[C@@H]4OC(CO)C(O)[C@H](O)C4O)[C@@H](O)[C@@H]3O)[C@H](O)C2O)C(O)C(O)C1O` (stereo partly drawn), the protection from apoptosis is -2.17% (inactive).
The figure for `N#Cc1cc([N+](=O)[O-])ccc1NC(=O)COC(=O)c1cnccn1` is -1.22% (inactive); for `NNC(=O)c1nnn(-c2nonc2N)c1CN1CCCC1` it is 0.21% (inactive); for `CC(C)OCCCNC(=O)c1cc(Sc2ccc(F)cc2)nc2ccccc12` it is 0.00619% (inactive).
The figure for `O=C(COc1ccc([N+](=O)[O-])cc1Cl)Nc1ccc2[nH]c(=O)[nH]c2c1` is -0.613% (inactive); for `Cc1cc(C)c[n+](-c2nc3ccccc3nc2[N-]S(=O)(=O)c2cccs2)c1` it is -3.34% (inactive); for `C/C(=N\NC(=O)c1ccccc1F)c1ccccn1` it is 92% (active).
For the compound `Cc1ccccc1NC(=O)CSC(=O)c1ccccc1`, the protection from apoptosis is -2.98% (inactive).
As to `COc1ccc(S(=O)(=O)Nc2ccc3oc(C)c(C(C)=O)c3c2)cc1`, the protection from apoptosis is 87.4% (active).
The figure for `Cc1ccc(/C=C/C(=O)Nc2ccc([N+](=O)[O-])c(NC(=O)/C=C/c3ccc(C)o3)c2)o1` is 2.69% (inactive); for `COc1ccc(N2CCN(C(C)=C3C(=O)c4ccccc4C3=O)CC2)cc1` it is -2.02% (inactive); for `CC1CCCC(C)N1C(=O)COC(=O)COc1ccccc1C#N` (stereo not drawn) it is -0.693% (inactive).
The figure for `COc1cc(/C=C/C(=O)OCC(=O)NCCCc2ccccc2)ccc1O` is -1.98% (inactive).
Turning to `CCCOc1ccc(Cc2c(O)nc(SC)[nH]c2=O)cc1C`, the protection from apoptosis is -2.93% (inactive).
Consider `CC[C@H]1CN2CCc3cc(OC)c(OC)cc3[C@@H]2C[C@@H]1C[C@H]1NCCc2cc(OC)c(OC)cc21`, for which the protection from apoptosis is 81.8% (active).
Take `O=C(NCC#CCSc1nnc(-c2cccc3ccccc23)o1)c1cccs1`: the protection from apoptosis was 109% (active).
The figure for `CCOc1cc2ccccc2cc1C(=O)Nc1ccccn1` is -5.78% (inactive); for `CC(NC(=O)COC(=O)Cn1cc(C(F)(F)F)ccc1=O)c1ccccc1` (stereo not drawn) it is 1.74% (inactive).
Take `O=[N+]([O-])c1ccc(O)c(/C=N/Nc2ccccc2[N+](=O)[O-])c1`: the protection from apoptosis was 36.9% (inactive).
The figure for `Oc1c(CN2CCN(c3ccc(F)cc3)CC2)cc(Cl)c2cccnc12` is 111% (active).
